Structures are written as SMILES. Where “and” joins values, the source holds several entries; their conditions need not be identical. Equal values may be shown once. Screen size: about 290,000 compounds; about 890 (0.31%) were called active. Cut-off read from the data, not from the text of the source: active = inhibition mostly above about 52% (no sharp cut-off); inactive = mostly below about 76%. Only a selection was taken, and actives are over-represented in it overall.

A short description of this test: inhibitors of HIV fusion peptide binding, primary screen, biochemical, uHTS, fluorescence dequenching (AID 1986). To be noted: cell-free peptide binding, 30 min, stronger effect = higher value.
Where [1] appears, read: measured here: repeat confirmation average inhibition, at 18.6 µM.

With `Cc1cc(NC(=O)C(Cl)(Cl)Cl)no1`, under “at 20 µM”, the inhibition was 1% (inactive).
Still for that read-out and setting: then `CC(=O)NNC(=O)CN1C(=O)CN=C(c2ccccc2)c2cc(Br)ccc21`, with 2.1% (inactive).
As for `O=c1[nH]c(=O)n(Cc2ccccc2)c(O)c1/C=C1\C=Nc2ccccc21`, the inhibition is 102% (active) (at 20 µM) and 66.2% under setting [1].
As to `O=c1[nH]c(=S)n(-c2ccc(Br)cc2)c(O)c1C=Nc1ccc(N2CCOCC2)cc1`, the inhibition (at 20 µM) was 24.5% (inactive).
For the compound `CCN1C(=O)C(=Cc2ccc(N3CCOCC3)o2)C(=O)N(CC)C1=S`, for the setting “at 20 µM”, the inhibition was 136% (inactive).
For `Cc1ccc(-n2c(O)c(/C=N/c3ncc(Br)cc3Br)c(=O)[nH]c2=O)cc1`, the inhibition by setting is: (at 20 µM) 64% (inactive); under setting [1], 2.3%.
On to `N#Cc1c(/N=C/c2ccc(O)cc2O)sc2c1C1CCN2CC1`, for which the inhibition (at 20 µM) is 3% (inactive).
The same measure, in the same setting: for `CN1C(=O)/C(=C\c2ccc(N3CCCCCC3)cc2)C(=O)NC1=S` the value was 1.7% (inactive); for `O=c1[nH]c(=O)n(-c2ccccc2F)c(O)c1/C=C1\C=Nc2ccccc21`, 20.7% (inactive); for `O=C1NC(=O)N(c2ccccc2F)C(=O)/C1=C/c1ccc(Sc2nc3ccccc3[nH]2)o1`, 39% (inactive).
Same read-out and setting: for `CCCCn1c(=O)c(C=Nc2cccnc2Cl)c(O)n(CCCCl)c1=O` the value was 37.8% (inactive); for `O=C1NC(=O)N(c2cccc(Cl)c2)C(=O)/C1=C\c1ccc(Sc2nc3ccccc3[nH]2)o1`, 78.9% (active).
As to `Cc1cccc(OCC(=O)N2CCN(Cc3ccc([N+](=O)[O-])cc3)CC2)c1`, the inhibition (at 20 µM) was -1.3% (inactive).
`Cc1ccc(-n2c(O)c(C=Nc3ccc(Br)cn3)c(=O)[nH]c2=O)cc1`: under “at 20 µM”, the inhibition is 124% (active).
Turning to `CCN(CC)c1ccc(/C=N/c2sc3c(c2C#N)C2CCN3CC2)c(O)c1`, the inhibition was 120% (active) (at 20 µM) and 193% under setting [1].
Consider `CN1C(=O)C(=Cc2ccc(N3CCOCC3)o2)C(=O)N(C)C1=S`, for which, under “at 20 µM”, the inhibition is 144% (inactive).
With `Cc1cc(C)cc(-n2c(O)c(C=Nc3ccc(N4CCOCC4)cc3)c(=O)[nH]c2=S)c1`, the inhibition (at 20 µM) was 23.1% (inactive).
As for `CN(C)C(=O)Oc1ccc(Cl)c2cccnc12`, for the setting “at 20 µM”, the inhibition is 3.9% (inactive).
Still for that read-out and setting: then `Cc1cc(N2CCCCC2)ccc1C=C1C(=O)N(C)C(=S)N(C)C1=O`, with 17.8% (inactive).
The same measure, in the same setting: for `O=C1NC(=O)N(c2ccc3c(c2)OCO3)C(=O)/C1=C\c1ccc(-c2ccccc2C(=O)O)o1` the value was 22.4% (inactive); for `CN1CCC(C)(O)C2CCCCC21` (stereo unspecified), -1.3% (inactive).
Still for that read-out and setting: then `Cn1c(O)c(C=Nc2ccccc2)c(=O)n(C)c1=O`, with 1.3% (inactive).
On to `O=C(CNC(=O)c1ccc(Br)cc1)Nc1ccc(Br)cc1C(=O)c1ccccc1`, for which, where the note is “at 20 µM”, the inhibition was 1.3% (inactive).
`CCC(=O)N1CC(=O)Nc2ccc(Cl)cc2C1c1ccc(F)cc1` (stereo unspecified): the inhibition (at 20 µM) was -1.6% (inactive).
For `O=C1NC(=O)N(c2ccc3c(c2)OCO3)C(=O)/C1=C/c1ccc(N2CCCC2)o1`, the inhibition was 111% (active) (at 20 µM) and 89.9% under setting [1].
As for `CC(=O)c1c(C)n(Cc2ccccc2Cl)c2ccc(O)cc12`, under “at 20 µM”, the inhibition is -2.4% (inactive).
On the same count and under the same terms, for `COc1cc(OC)c(C=O)c(OC(=O)N(C)C)c1` the value was 0.7% (inactive); for `CC(C)Cc1nnc(NC(=O)CCC(=O)N2CCC3(CC2)OCCO3)s1`, -0.2% (inactive); for `O=c1[nH]c(=O)n(CC2CCCO2)c(O)c1/C=C1\C=Nc2ccccc21` (stereo unspecified), 5.1% (inactive) and 14.6% (inactive).
On the same count and under the same terms, then `CN1CCN(c2ccc(/C=C3\C(=O)NC(=S)N(c4cccc(Br)c4)C3=O)o2)CC1`, with 53.7% (active); and `Cc1ccc(N2C(=O)NC(=O)C(CCc3ccccn3)(Cc3cccc(Cl)c3Cl)C2=O)cc1` (stereo unspecified), with 0.2% (inactive); and `CCOc1cccc(N2C(=O)/C(=C/c3ccco3)C(=O)NC2=S)c1`, with 15.4% (inactive).
Same read-out and setting: then `FC(F)(F)c1ccccc1NC1=NCCCS1`, with -1% (inactive).
As to `CN1C(=O)C(=Cc2ccc(N3CCCCC3)o2)C(=O)N(C)C1=S`, the inhibition is 103% (active) (at 20 µM) and 52.4% under setting [1].
`O=C1NC(=S)N(c2ccccc2)C(=O)/C1=C/c1ccco1`: the inhibition (at 20 µM) was 29.6% (inactive).
On the same count and under the same terms, then `O=c1c(C=Nc2cccnc2Cl)c(O)n(CCCCl)c(=O)n1C1CCCCC1`, with 71% (active); and `O=C(CCc1nnc2ccc(NCc3ccccc3Cl)nn12)N1CCC2(CC1)OCCO2`, with 1% (inactive); and `Cc1ccccc1N1C(=O)/C(=C/c2ccco2)C(=O)NC1=S`, with 76.1% (active).
Same read-out and setting: then `O=C1Nc2ccc(Br)cc2C(c2ccc(Cl)cc2)=NC1O` (stereo unspecified), with -1.3% (inactive).
For `CNc1ccc2nc3ccccc3[n+](C)c2c1`, the inhibition (at 20 µM) was 20.9% (inactive).
`CCOC(=O)N(CC)c1ccc(C(O)(C(=O)OC)C(F)(F)F)cc1` (stereo unspecified): the inhibition (at 20 µM) was 1.2% (inactive).
For `Cc1ccccc1N1C(=O)NC(=O)/C(=C\c2cc(Br)c(N3CCOCC3)o2)C1=O`, the inhibition (at 20 µM) was 147% (inactive).
As to `CN1C(=O)/C(=C/c2ccc(N3CCCCCC3)o2)C(=O)NC1=S`, the inhibition was 103% (active) (at 20 µM) and 52.7% under setting [1].
Regarding `N#CC(C#N)=Cc1ccc(N2CCCC2)cc1`, the inhibition (at 20 µM) is 11.8% (inactive).
On to `CCOc1ccc(-n2c(O)c(/C=C3\C=Nc4ccccc43)c(=O)[nH]c2=O)cc1`, for which the inhibition (at 20 µM) is 166% (inactive).
Same read-out and setting: for `Cc1cc(C=C(C#N)C#N)ccc1N1CCCC1` the value was 40.1% (inactive); for `CCOC(=O)C1C(=O)N(C)C2(C)CC1c1ccccc1O2` (stereo unspecified), 1.4% (inactive).
For the compound `Cn1c(O)c(/C=C/C=Nc2ccccc2)c(=O)n(C)c1=O`, the inhibition is 52.8% (inactive) (at 20 µM) and 27.8% under setting [1].
In the case of `Cc1nc2ccc(Cl)cc2c(=O)n1-c1ccc([N+](=O)[O-])cc1`, the inhibition (at 20 µM) is -1.1% (inactive).
Still for that read-out and setting: for `O=C1NC(=O)N(c2ccccc2)C(=O)/C1=C\c1ccccc1[N+](=O)[O-]` the value was 3.7% (inactive).
Same read-out and setting: then `Cc1ccc(-n2c(O)c(/C=C/C=Nc3ccccc3)c(=O)[nH]c2=O)cc1`, with 74.3% (active).
For the compound `O=c1[nH]c(=S)n(-c2ccc(Cl)cc2)c(O)c1C=Nc1ccc(N2CCOCC2)cc1`, the inhibition (at 20 µM) is 102% (active) and the inhibition under setting [1] turned out to be 80.1%.
For `CCOP(=O)(OCC)/C(C#N)=C/c1ccoc1`, the inhibition (at 20 µM) was 13.5% (inactive).
Consider `Cc1ccccc1N1C(=O)NC(=O)/C(=C/c2ccc(N3CCOCC3)o2)C1=O`, for which the inhibition (at 20 µM) is 124% (active) and the inhibition under setting [1] amounted to 80.2%.
As to `CN1C(=O)/C(=C\c2ccc(N3CCCCC3)o2)C(=O)NC1=S`, for the setting “at 20 µM”, the inhibition is 151% (inactive).
Same read-out and setting: for `c1ccc(-c2[nH]c[n+](CC3CO3)c2-c2ccccc2)cc1` (stereo unspecified) the value was 12.3% (inactive).
For the compound `O=C1NC(=O)C(=Cc2ccc(N3CCOCC3)o2)C(=O)N1`, the inhibition (at 20 µM) is 127% (inactive).
The same measure, in the same setting: for `CCN(CC)c1ccc(/C=C2\C(=O)NC(=S)N(C)C2=O)o1` the value was 149% (inactive); for `Fc1ccc(Cn2nnnc2C(c2ccc(F)cc2)N2CC=C(c3ccc(F)cc3)CC2)cc1` (stereo unspecified), -1.1% (inactive); for `C[C@]12CCC3C(CCC4=C/C(=N/OCC(=O)NC(CCC(=O)O)C(=O)O)CC[C@@]43C)C1CCC2O` (stereo partly specified), 3.9% (inactive).
The same measure, in the same setting: then `Cc1cccc(-n2c(O)c(/C=C/C=Nc3ccccc3)c(=O)[nH]c2=O)c1`, with 147% (inactive); and `Clc1cccc(N2CCNCC2)n1`, with 0.9% (inactive); and `O=C1NC(=O)N(c2ccc3c(c2)OCO3)C(=O)/C1=C/c1ccc(N2CCCCC2)o1`, with 0.8% (inactive).
Consider `CN1C(=O)C(=Cc2ccc(N3CCOCC3)o2)C(=O)N(C)C1=O`, for which the inhibition runs as follows: (at 20 µM) 69.4% (active); under setting [1], 81.3%.
Take `NCCCC(=O)OC1N=C(c2ccccc2Cl)c2cc(Br)ccc2NC1=O` (stereo unspecified): the inhibition (at 20 µM) was -0.8% (inactive).
As to `CCN(CC)c1ccc(C=C2C(=O)N(C)C(=S)N(C)C2=O)o1`, the inhibition was 91% (active) (at 20 µM) and 50.9% under setting [1].
For `CC(=O)c1ccccc1NC(=O)C1C2CCC(O2)C1C(=O)O` (stereo unspecified), under “at 20 µM”, the inhibition is 0% (inactive).
Same read-out and setting: then `CN1C(=O)C(=Cc2ccc(Sc3ccccc3)o2)C(=O)N(C)C1=O`, with 15.9% (inactive); and `O=C1NC(=O)N(c2ccc3c(c2)OCO3)C(=O)/C1=C/c1cccs1`, with 12.1% (inactive); and `CN1C(=O)C(=Cc2ccc(N3CCCCCC3)o2)C(=O)N(C)C1=S`, with 149% (inactive).
The same measure, in the same setting: then `CCCC[N+]12CCC(CC1)C(=C(c1ccccc1)c1ccccc1)C2`, with 1.1% (inactive); and `Cc1cccc(-n2c(O)c(C=Nc3ccc(Br)cn3)c(=O)[nH]c2=O)c1`, with 144% (inactive); and `CC(=NCC1CCCO1)c1c(O)n(C)c(=O)n(C)c1=O` (stereo unspecified), with -2.1% (inactive).
Still for that read-out and setting: then `COc1cc(C(=S)N2CCOCC2)cc(OC)c1OC(=O)Cc1ccccc1`, with -1.3% (inactive); and `Cc1cc(N2CCCC2)ccc1C=C(C#N)C#N`, with 80.3% (active); and `CCCCn1c(=O)c(C(=O)NCc2ccco2)c(O)c2ccccc21`, with 4.7% (inactive).
Consider `CCOc1ccc(N2C(=O)NC(=O)/C(=C\c3ccc(N4CCCCC4)o3)C2=O)cc1`, for which the inhibition (at 20 µM) is 152% (inactive).
Same read-out and setting: for `CCCCn1c(O)c(C(C)=NCCc2c[nH]c3ccccc23)c(=O)[nH]c1=O` the value was 0.5% (inactive).
On the same count and under the same terms, for `CC1CC2(O)c3no[n+]([O-])c3CCC2N1O` (stereo unspecified) the value was 1.4% (inactive); for `C=CCn1c(O)c(/C=C2\C=Nc3ccccc32)c(=O)[nH]c1=O`, 12.9% (inactive); for `CCCCn1c(O)c(/C=C2\C=Nc3ccccc32)c(=O)[nH]c1=O`, 78.2% (active).
Regarding `Cn1c(O)c(/C=C/C=Nc2ccccc2)c(=O)n(C)c1=S`, the inhibition was 91.4% (active) (at 20 µM) and 60.5% under setting [1].
On to `O=c1[nH]c(=O)n(-c2ccccc2)c(O)c1/C=C/C=Nc1ccccc1`, for which the inhibition (at 20 µM) was 147% (inactive).
The same measure, in the same setting: for `O=C(/C=C/c1c[nH]c2ccccc12)c1c(O)n(CCc2ccccc2)c(=O)[nH]c1=O` the value was 148% (inactive); for `Cc1cc(C)cc(N2C(=O)/C(=C\c3ccc(N4CCN(C)CC4)o3)C(=O)NC2=S)c1`, 149% (inactive).
As to `O=C1NC(=O)N(c2ccc3c(c2)OCO3)C(=O)/C1=C\c1ccc(N2CCCCC2)o1`, the inhibition is 112% (active) (at 20 µM) and 70.4% under setting [1].
Taken in the same sequence, the figures for `C=CCn1c(=O)c(C=Nc2cccnc2Cl)c(O)n(CCCC)c1=O` were 119% (inactive) and 1.7%.
Taken in the same sequence, the figures for `O=C1NC(=O)N(c2ccc(Cl)cc2)C(=O)/C1=C\c1ccc(Sc2nc3ccccc3[nH]2)o1` were 60.1% (inactive) and 26%.
In the case of `Cc1cccc(N2C(=O)/C(=C/c3ccc(N4CCN(C)CC4)o3)C(=O)NC2=S)c1C`, under “at 20 µM”, the inhibition was 13.2% (inactive).
On the same count and under the same terms, for `CN1CCN(c2ccc(Cl)cc2N)CC1` the value was 0.1% (inactive); for `CCCCn1c(O)c(C(=O)/C=C/c2c[nH]c3ccccc23)c(=O)[nH]c1=O`, 97.6% (active).

The record behind these values is PubChem BioAssay AID1986 (Sanford-Burnham Center for Chemical Genomics, 2009).
